Assay results published in the supplement of paper PMC6522484.
Structures can show the parent of a compound that is named as a salt. ± gives the standard deviation of the averaged measurements.

What was measured:
[1] = test system: DLD1; test: cell viability (CellTiter-Glo) relative to plate median (fraction of plate median); higher = more viable cells; conditions: 10 µM, treatment time 24 h
In short: (§1)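 Kinase inhibitor library compounds were added at a final 10 µM for 24 h to colorectal cancer cells in 384-well plates, 24 h after seeding. The cells stably expressed lentiviral TCF/Wnt firefly luciferase reporters. Firefly luciferase and CellTiterGlo luminescence came from parallel plates, and each well was normalised to its plate median (webcellHTS2, additive, untransformed), averaged over two independent replicates.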

[2] = test system: HCT116; test: as above; conditions: 10 µM; treatment time 24 h; reporter: TCF4/Wnt
In short: as §1

[3] = test system: SW480; test: as above; conditions: 10 µM; treatment time 24 h; reporter: 7TFP
In short: as §1

[4] = test system: DLD1; test: TCF/Wnt firefly luciferase reporter signal relative to plate median (fraction of plate median); higher = higher Wnt reporter signal; conditions: 10 µM, treatment time 24 h
In short: as §1

[5] = test system: HCT116; test: as above; conditions: 10 µM; treatment time 24 h; reporter: TCF4/Wnt
In short: as §1

[6] = test system: SW480; test: as above; conditions: 10 µM; treatment time 24 h; reporter: 7TFP
In short: as §1

Row | Structure (SMILES) | cell viability ([1]; reporter: 7TFP) | cell viability ([1]; reporter: TCF4/Wnt) | cell viability [2] | cell viability [3] | TCF/Wnt firefly luciferase reporter signal ([4]; reporter: 7TFP) | TCF/Wnt firefly luciferase reporter signal ([4]; reporter: TCF4/Wnt) | TCF/Wnt firefly luciferase reporter signal [5] | TCF/Wnt firefly luciferase reporter signal [6]
1 | CO[C@@H](C(=O)N1Cc2[nH]nc(NC(=O)c3ccc(N4CCN(C)CC4)cc3)c2C1)c1ccccc1 | 1.09 ± 0.11 | 1.12 ± 0.071 | 0.823 ± 0.29 | 1.1 ± 0.042 | 1.23 ± 0.064 | 1.41 ± 0.014 | 0.388 ± 0.019 | 0.656 ± 0.083
2 | COC(=O)Nc1ccc(-c2nc(N3CCOCC3)c3cnn(C4CCN(C(=O)OC)CC4)c3n2)cc1 | 1.13 ± 0.014 | 1.13 ± 0.028 | 1.105 ± 0.0071 | 1.11 ± 0.028 | 1.07 ± 0.057 | 0.973 ± 0.053 | 1.23 ± 0.12 | 1.11 ± 0.085
3 | CN(C)Cc1cccc(N/C(=C2\C(=O)Nc3cc(C(N)=O)ccc32)c2ccccc2)c1 | 1.15 ± 0.13 | 1.09 ± 0.057 | 1.09 ± 0.028 | 1.085 ± 0.0071 | 0.977 ± 0.23 | 0.982 ± 0.12 | 1.05 ± 0.095 | 1.14 ± 0.035
4 | COc1cc(Nc2ncc3c(n2)-c2ccc(Cl)cc2C(c2c(F)cccc2OC)=NC3)ccc1C(=O)O [MLN8237 (Alisertib)] | 0.987 ± 0.047 | 0.95 ± 0.067 | 0.954 ± 0.12 | 0.943 ± 0.014 | 1.08 ± 0.014 | 1.16 ± 0.16 | 1.01 ± 0.12 | 0.974 ± 0.066
5 | CN(C)CCOc1ccc(-c2nc(-c3ccncc3)c(-c3ccc4c(c3)CC/C4=N\O)[nH]2)cc1 | 1.04 ± 0.071 | 1.14 ± 0.064 | 1.2 ± 0.11 | 1.11 ± 0.071 | 1.3 ± 0.092 | 1.28 ± 0.042 | 1.19 ± 0.24 | 1.27 ± 0.33
6 | CC[C@H](CO)Nc1nc(NCc2ccccc2)c2ncn(C(C)C)c2n1 [Roscovitine (Seliciclib, CYC202)] | 0.852 ± 0.065 | 0.922 ± 0.0099 | 0.923 ± 0.12 | 0.833 ± 0.039 | 1.14 ± 0.35 | 1.46 ± 0.23 | 1.34 ± 0.43 | 1.02 ± 0.028
7 | C=CC(=O)N1CCC[C@@H](n2nc(-c3ccc(Oc4ccccc4)cc3)c3c(N)ncnc32)C1 | 1.05 ± 0.077 | 1.115 ± 0.0071 | 1.36 ± 0.085 | 1.16 ± 0.064 | 0.557 ± 0.17 | 0.881 ± 0.35 | 1.33 ± 0.14 | 1.11 ± 0.042
8 | CN(C)c1ccc(-c2nc3ncc(Cl)c(N4CCN(CC(=O)Nc5nccs5)CC4)c3[nH]2)cc1 | 1.1 ± 0.05 | 1.04 ± 0.021 | 1.14 ± 0.028 | 0.96 ± 0.057 | 1.1 ± 0.3 | 1.1 ± 0.31 | 1.26 ± 0.17 | 1.16 ± 0.064
9 | Cc1ccc(-n2nc(C(C)(C)C)cc2NC(=O)Nc2ccc(OCCN3CCOCC3)c3ccccc23)cc1 [BIRB 796 (Doramapimod)] | 1.15 ± 0.057 | 1.12 ± 0.17 | 1.06 ± 0.096 | 0.975 ± 0.064 | 0.984 ± 0.0028 | 1.05 ± 0.17 | 1.18 ± 0.22 | 1.07 ± 0.078
10 | FC(F)c1nc2ccccc2n1-c1nc(N2CCOCC2)nc(N2CCOCC2)n1 | 0.82 ± 0.08 | 0.835 ± 0.016 | 0.829 ± 0.042 | 1.065 ± 0.0071 | 0.673 ± 0.019 | 0.891 ± 0.11 | 1.01 ± 0.061 | 1.03 ± 0.17
11 | C[C@@H](N)[C@H]1CC[C@H](C(=O)Nc2ccncc2)CC1 | 1.03 ± 0.05 | 1.03 ± 0.05 | 1.09 ± 0.021 | 1.045 ± 0.0071 | 1.22 ± 0.092 | 1.32 ± 0.057 | 1.53 ± 0.064 | 1.18 ± 0.057
12 | CN(C)C1CCN(C(=O)c2ccc(NC(=O)Nc3ccc(-c4nc(N5CCOCC5)nc(N5CCOCC5)n4)cc3)cc2)CC1 | 1.1 ± 0.17 | 1.05 ± 0.081 | 0.649 ± 0.051 | 1.17 ± 0.05 | 0.947 ± 0.076 | 0.933 ± 0.073 | 0.611 ± 0.23 | 0.958 ± 0.1
13 | O=C(Nc1cccc(Nc2ncc(Br)c(NCCc3cnc[nH]3)n2)c1)N1CCCC1 | 1.07 ± 0.05 | 1.02 ± 0.071 | 0.932 ± 0.016 | 1.16 ± 0.05 | 1.74 ± 0.31 | 1.39 ± 0.38 | 1.97 ± 0.11 | 1.33 ± 0.13
14 | CN(c1ncccc1CNc1nc(Nc2ccc3c(c2)CC(=O)N3)ncc1C(F)(F)F)S(C)(=O)=O | 0.974 ± 0.19 | 1.06 ± 0.071 | 0.698 ± 0.21 | 1.19 ± 0.11 | 0.732 ± 0.28 | 1.66 ± 0.33 | 0.2 ± 0.037 | 0.9115 ± 0.0064
15 | C#Cc1cccc(Nc2ncnc3cc(OCCOC)c(OCCOC)cc23)c1 [Erlotinib HCl] | 1.035 ± 0.0071 | 0.934 ± 0.034 | 1.14 ± 0.078 | 1 ± 0.013 | 0.888 ± 0.023 | 0.73 ± 0.0057 | 0.729 ± 0.4 | 0.868 ± 0.3
16 | O=C(O)[C@]1(Cc2cccc(Nc3nccs3)n2)CC[C@@H](Oc2cccc(Cl)c2F)CC1 | 1.08 ± 0.092 | 1.02 ± 0.014 | 0.959 ± 0.057 | 1.14 ± 0.014 | 0.824 ± 0.061 | 0.857 ± 0.2 | 0.568 ± 0.44 | 0.742 ± 0.0071
17 | Cc1cnc(Nc2ccc(OCCN3CCCC3)cc2)nc1Nc1cccc(S(=O)(=O)NC(C)(C)C)c1 | 1.07 ± 0.064 | 1.14 ± 0.16 | 1.14 | 0.871 ± 0.04 | 1.2 ± 0.26 | 1.14 ± 0.18 | 1.31 ± 0.22 | 1.06 ± 0.078
18 | COc1ncc(-c2ccc3nccc(-c4ccnnc4)c3c2)cc1NS(=O)(=O)c1ccc(F)cc1F | 0.84 ± 0.018 | 0.944 ± 0.073 | 0.295 ± 0.026 | 1.09 ± 0.042 | 0.255 ± 0.054 | 0.238 ± 0.067 | 0.132 ± 0.021 | 0.558 ± 0.0092
19 | CNC(=O)c1ccc(C)c(-n2c(C)cc(OCc3ccc(F)cc3F)c(Br)c2=O)c1 | 1.07 ± 0.057 | 1.015 ± 0.0071 | 1.05 ± 0.035 | 0.868 ± 0.047 | 1.17 ± 0.24 | 1.02 ± 0.061 | 0.81 ± 0.046 | 1.02 ± 0.11
20 | C#Cc1cccc(Nc2ncnc3cc(OCCOC)c(OCCO)cc23)c1 | 0.923 ± 0.073 | 0.988 ± 0.045 | 1.22 ± 0.064 | 0.961 ± 0.013 | 0.821 ± 0.11 | 0.819 ± 0.14 | 0.804 ± 0.012 | 1.05 ± 0.098
21 | Cc1cccc(-c2[nH]c(C(C)(C)C)nc2-c2ccc3nccnc3c2)n1 | 1.14 ± 0.064 | 1.06 ± 0.14 | 1.17 ± 0.028 | 0.853 ± 0.043 | 1.1 ± 0.042 | 1.03 ± 0.12 | 1.03 ± 0.14 | 0.854 ± 0.17
22 | CN1CCN(c2ccc3nc(-c4c(N)c5c(F)cccc5[nH]c4=O)[nH]c3c2)CC1 [Dovitinib (TKI-258)] | 0.901 ± 0.18 | 0.908 ± 0.033 | 0.748 ± 0.27 | 1.02 ± 0.11 | 1.26 ± 0.23 | 1.3 ± 0.092 | 0.97 ± 0.042 | 1.39 ± 0.6
